# Measured values as given in PubChem BioAssay (NCI).
# This is part of a sample that, as a whole, favours compounds with a hit. Of some 83,000 tested, about 20% had one in any assay.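 Cell lines were cultured in 96-well plates, exposed to a single compound concentration, and assessed for percent growth 48 hours later.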 Active and inactive are the calls of the source. The calls were made as follows: active = growth percent below 10; inactive = the rest.
# Test system: NCI-H322M lung
# Assay: NCI-60 one-dose screen, 48 h (100 = growth as untreated, 0 = no growth, -100 = all killed)
# Conditions: 10 µM unless noted
row,Compound,growth
1,CCCc1nn(C)c2c(=O)[nH]c(-c3cc(S(=O)(=O)N4CCN(C)CC4)ccc3OCC)nc12,101% (inactive)
2,O=C(/C(=N/O)S(=O)(=O)c1ccccc1)c1cccs1,111% (inactive)
3,Cc1ccccc1-c1cc(Cc2ccccc2O)c(=O)[nH]n1,115% (inactive)
4,O=C(CSc1nc2c(n1Nc1ccccc1)-c1ccccc1SC2)Nc1nc(-c2ccc(Cl)cc2)cs1,91.1% (inactive)
5,CCOc1cc(C(C)(C)C)ccc1C1=N[C@H](c2ccc(Cl)cc2)[C@H](c2ccc(Cl)cc2)N1C(=O)N1CCN(CC#Cc2cccc3c2CN([C@@H]2CCC(=O)NC2=O)C3=O)CC1,9.35% (active)
6,Nc1ccc(S(=O)(=O)Nc2ncccn2)cc1,120% (inactive)
7,CC(=O)n1c2ccccc2c2ccccc21,107% (inactive)
8,O=C1C(Cl)=C(N=Nc2c(Cl)c(O)c3ccccc3c2O)C(=O)c2ccccc21,45% (inactive)
9,NC(N)=NN=c1c(=O)c2ccccc2c1=O,102% (inactive)
10,O=C(Nc1ccccc1Cl)c1cnc2ccc(C3CCNCC3)cn12,23.1% (inactive)
11,CC12CCC3C(CCC4CC(=O)/C(=C\O)CC43C)C1CCC(=O)O2 (stereo not given),108% (inactive)
12,Oc1[nH]c2ccc(Cl)cc2c1/C=c1/ccc2c(c1)N=C(c1ccc(C(F)(F)F)cc1)N=2,84.3% (inactive)
13,O=C(c1ccccc1)c1ccccc1Cl,108% (inactive)
14,N#Cc1c(N2CCOCC2)nc2sc3cc(Cl)ccc3n2c1=N,117% (inactive)
15,O=C1CCCN1C1CCN(Cc2cc3ccccc3[nH]c2=O)c2ccccc21 (stereo not given),83.2% (inactive)
